According to PubChem BioAssay (EPA / NIEHS):
Records with an inconclusive call do not appear. The source holds several records for some structures; these can differ, active in one and inactive in another. Calls of active or inactive are those of the source. How the source made its calls, unless noted: active means hit-call score of the fitted dose curve at least 0.9, where 1 is the maximum; inactive means score below 0.9.

What was measured:
[1] = biological target: Hepatocyte nuclear factor 6 (Homo sapiens) (UniProt Q9UBC0); test: ATG_HNF6_CIS: Attagene CIS-FACTORIAL HepG2 Assay for human Hepatocyte Nuclear Factor 6 (HNF6) (AID 2282952); settings: HepG2 Attagene cis-factorial HNF6 reporter transcription; actives raise or lower the signal
Chain of Hepatocyte nuclear factor 6 (Homo sapiens) (Q9UBC0 whole entry, looked up, the tested form may be a part): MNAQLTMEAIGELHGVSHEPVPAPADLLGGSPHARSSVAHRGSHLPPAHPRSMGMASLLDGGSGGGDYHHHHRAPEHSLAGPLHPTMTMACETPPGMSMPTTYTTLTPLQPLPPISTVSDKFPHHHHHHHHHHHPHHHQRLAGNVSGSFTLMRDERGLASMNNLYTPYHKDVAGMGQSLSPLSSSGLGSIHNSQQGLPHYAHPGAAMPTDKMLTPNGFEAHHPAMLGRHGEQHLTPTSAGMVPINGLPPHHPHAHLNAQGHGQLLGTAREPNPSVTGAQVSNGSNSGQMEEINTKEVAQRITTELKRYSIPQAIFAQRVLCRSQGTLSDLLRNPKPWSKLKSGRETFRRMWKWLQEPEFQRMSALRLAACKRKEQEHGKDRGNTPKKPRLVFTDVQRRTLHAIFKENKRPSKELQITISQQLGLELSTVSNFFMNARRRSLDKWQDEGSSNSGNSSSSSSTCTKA
Summary of the method: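 Reporter mRNA induction or loss in HepG2 after 24 h exposure; transient cis-MRTU transfection; fragments quantified by capillary electrophoresis; bidirectional analysis, DMSO as negative control.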

[2] = biological target: Heat shock factor protein 1 (Homo sapiens) (UniProt Q00613); test: ATG_HSE_CIS: Attagene CIS-FACTORIAL HepG2 Assay for human Heat Shock Transcription Factor 1 (HSE) (AID 2282953); settings: HepG2 HSE cis-reporter, Attagene RNA transcription; actives raise or lower the signal
Chain of Heat shock factor protein 1 (Homo sapiens) (Q00613 whole entry, looked up): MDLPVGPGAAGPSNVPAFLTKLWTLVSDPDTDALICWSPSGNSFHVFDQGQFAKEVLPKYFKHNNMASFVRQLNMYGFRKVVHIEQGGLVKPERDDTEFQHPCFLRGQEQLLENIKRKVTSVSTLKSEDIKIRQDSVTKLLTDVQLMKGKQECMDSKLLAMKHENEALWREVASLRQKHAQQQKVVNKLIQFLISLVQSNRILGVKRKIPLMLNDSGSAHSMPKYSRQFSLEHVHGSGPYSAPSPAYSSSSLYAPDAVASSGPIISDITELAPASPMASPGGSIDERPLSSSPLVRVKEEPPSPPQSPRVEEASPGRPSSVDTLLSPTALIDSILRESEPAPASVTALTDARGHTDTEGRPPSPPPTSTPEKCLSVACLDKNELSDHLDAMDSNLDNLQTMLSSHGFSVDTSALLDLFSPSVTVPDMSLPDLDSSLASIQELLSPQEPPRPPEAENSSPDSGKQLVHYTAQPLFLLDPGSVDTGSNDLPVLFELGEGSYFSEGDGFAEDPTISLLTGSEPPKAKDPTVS
Summary of the method: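 Reporter mRNA induction in HepG2 is measured 24 h after dosing, using transiently transfected multiplexed cis-regulated reporter units. Signal comes from capillary electrophoresis of labelled RT-PCR products, with DMSO as negative control.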

[3] = ATG_MRE_CIS: Attagene CIS-FACTORIAL HepG2 Assay for human Metal Responsive Element (MRE) (AID 2282954); settings: HepG2 MRE cis-reporter transcription, Attagene multiplex; actives raise or lower the signal
Summary of the method: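 HepG2 cells transiently transfected with multiple cis-element reporter units measure endogenous MTF1-driven transcription. After 24 h compound exposure, reporter mRNA is quantified by RT-PCR with 6-FAM labelling, HpaI digestion and capillary electrophoresis; bidirectional fits versus DMSO.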

[4] = ATG_PBREM_CIS: Attagene CIS-FACTORIAL HepG2 Assay for human Phenobarbital-responsive Enhancer Module (PBREM) (AID 2282955); settings: HepG2 PBREM cis-reporter, Attagene multiplexed transcription; actives raise or lower the signal
Summary of the method: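 HepG2 cells transiently transfected with multiple cis-regulated reporter units measure endogenous transcription factor activity; 24 h compound exposure. Reporter mRNA quantified by RT-PCR, fluorescent labelling, HpaI digestion and capillary electrophoresis; bidirectional fit versus DMSO.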

[5] = biological target: Paired box protein Pax-6 (Homo sapiens) (UniProt P26367); test: ATG_Pax6_CIS: Attagene CIS-FACTORIAL HepG2 Assay for human Paired Box 6 (PAX6) (AID 2282956); settings: HepG2 CIS-FACTORIAL PAX6 reporter transcription, RNA readout; actives raise or lower the signal
Chain of Paired box protein Pax-6 (Homo sapiens) (P26367 whole entry, looked up): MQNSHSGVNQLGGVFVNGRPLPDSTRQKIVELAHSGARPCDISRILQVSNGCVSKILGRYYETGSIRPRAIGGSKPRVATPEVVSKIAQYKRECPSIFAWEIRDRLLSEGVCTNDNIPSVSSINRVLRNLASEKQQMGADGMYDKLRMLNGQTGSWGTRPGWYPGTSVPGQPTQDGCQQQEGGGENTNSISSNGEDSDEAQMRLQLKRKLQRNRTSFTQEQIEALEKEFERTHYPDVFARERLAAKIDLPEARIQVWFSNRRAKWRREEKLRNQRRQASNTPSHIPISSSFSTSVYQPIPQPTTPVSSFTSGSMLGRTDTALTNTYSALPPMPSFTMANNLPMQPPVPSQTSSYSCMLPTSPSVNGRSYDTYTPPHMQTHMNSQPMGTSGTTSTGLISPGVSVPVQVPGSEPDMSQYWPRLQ
Summary of the method: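 After twenty-four hours of chemical exposure, transfected HepG2 cells are harvested for RNA. Cis-promoter reporter transcripts are amplified, fluorescently labelled and sized by capillary electrophoresis, with gain and loss of signal scored against DMSO.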

[6] = ATG_PXRE_CIS: Attagene CIS-FACTORIAL HepG2 Assay for human Pregnane X Receptor Element (PXRE) (AID 2282957); settings: HepG2 Attagene CIS-FACTORIAL PXRE reporter, mRNA; actives raise or lower the signal
Summary of the method: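 Transiently transfected HepG2 cells were dosed and incubated for 24 h. RNA was then isolated, DNase-treated, reverse-transcribed and reporter sequences amplified. Labeled, HpaI-digested fragments were quantified by capillary electrophoresis against DMSO.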

[7] = ATG_PPRE_CIS: Attagene CIS-FACTORIAL HepG2 Assay for human Peroxisome Proliferator-activated Response Element (PPRE) (AID 2282958); settings: HepG2 PPRE cis-element reporter, Attagene transcription factor profiling; actives raise or lower the signal
Summary of the method: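 HepG2 cells are transiently transfected with multiplexed cis-promoter reporter units to report endogenous PPAR activity. After 24 h dosing, reporter mRNA is read by RT-PCR and capillary electrophoresis. Fitting is bidirectional against DMSO.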

[8] = ATG_RORE_CIS: Attagene CIS-FACTORIAL HepG2 Assay for human RAR-related Orphan Receptor Element (RORE) (AID 2282959); settings: HepG2 Attagene cis-factorial RORE reporter, mRNA; actives raise or lower the signal
Summary of the method: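 HepG2 cells carrying transiently transfected cis-regulated reporter units; RORE-driven reporter mRNA quantified 24 h post-dosing by RT-PCR, 6-FAM primer extension, HpaI digestion and capillary electrophoresis. Bidirectional fit versus DMSO.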

[9] = ATG_Sox_CIS: Attagene CIS-FACTORIAL HepG2 Assay for human SRY-box transcription factor (SOX) (AID 2282960); settings: HepG2 Attagene cis-factorial SOX reporter, mRNA; actives raise or lower the signal
Summary of the method: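 HepG2 cells transiently transfected with multiple cis-regulated reporter units, then dosed for 24 h. Reporter mRNA quantified by RT-PCR, fluorescent labelling, HpaI digestion and capillary electrophoresis; bidirectional fit versus DMSO.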

[10] = biological target: Transcription factor Sp1 (Homo sapiens) (UniProt P08047); test: ATG_Sp1_CIS: Attagene CIS-FACTORIAL HepG2 Assay for human Specificity Protein 1 (Sp1) (AID 2282961); settings: HepG2 Sp1 cis-reporter transcription, actives raise or lower the signal
Chain of Transcription factor Sp1 (Homo sapiens) (P08047 whole entry, looked up): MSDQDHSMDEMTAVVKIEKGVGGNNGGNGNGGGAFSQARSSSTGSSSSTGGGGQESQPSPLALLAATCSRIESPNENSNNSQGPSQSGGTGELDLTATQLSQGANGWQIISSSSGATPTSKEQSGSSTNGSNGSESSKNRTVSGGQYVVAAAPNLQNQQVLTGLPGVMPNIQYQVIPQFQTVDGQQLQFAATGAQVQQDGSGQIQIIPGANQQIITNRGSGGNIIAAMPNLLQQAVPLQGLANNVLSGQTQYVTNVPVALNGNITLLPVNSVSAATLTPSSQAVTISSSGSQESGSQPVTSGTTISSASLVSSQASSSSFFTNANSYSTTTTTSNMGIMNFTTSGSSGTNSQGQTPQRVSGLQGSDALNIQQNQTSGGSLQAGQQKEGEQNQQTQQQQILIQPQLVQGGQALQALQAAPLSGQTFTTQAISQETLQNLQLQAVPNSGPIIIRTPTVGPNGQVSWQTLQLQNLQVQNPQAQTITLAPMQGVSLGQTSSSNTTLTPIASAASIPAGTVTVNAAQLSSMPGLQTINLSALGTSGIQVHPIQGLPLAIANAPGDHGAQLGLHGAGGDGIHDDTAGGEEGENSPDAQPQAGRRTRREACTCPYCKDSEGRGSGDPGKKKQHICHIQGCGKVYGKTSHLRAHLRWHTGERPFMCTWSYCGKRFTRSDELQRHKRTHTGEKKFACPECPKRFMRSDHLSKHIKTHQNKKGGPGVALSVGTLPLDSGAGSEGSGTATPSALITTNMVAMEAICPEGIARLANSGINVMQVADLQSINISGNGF
Summary of the method: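 HepG2 cells transiently transfected with multiplexed cis-regulated reporter constructs, chemical exposure 24 h. Reporter mRNA quantified by RT-PCR with capillary electrophoresis; bidirectional fit relative to DMSO.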

[11] = ATG_SREBP_CIS: Attagene CIS-FACTORIAL HepG2 Assay for human Sterol Regulatory Element Binding (SREBP) (AID 2282962); settings: HepG2 Attagene cis-factorial SREBP reporter, mRNA; actives raise or lower the signal
Summary of the method: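 Twenty-four hours after chemical dosing of transfected HepG2 cultures, reporter RNA was converted to cDNA, amplified, end-labelled with 6-FAM and resolved by capillary electrophoresis. Responses were fitted relative to DMSO.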

[12] = ATG_TA_CIS: Attagene CIS-FACTORIAL HepG2 Assay for human TA Basal Promoter (AID 2282964); settings: HepG2 Attagene CIS-factorial TA basal promoter reporter; actives raise or lower the signal
Summary of the method: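 Cis-factorial format in HepG2: reporters report endogenous factors, not chimeric Gal4 fusions. After 24 h treatment, reporter transcripts were measured by RT-PCR-capillary electrophoresis fluorescence, analysed bidirectionally versus DMSO.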

[13] = ATG_TCF_b_cat_CIS: Attagene CIS-FACTORIAL HepG2 Assay for human T-Cell-Factor with beta-catenin (TCF/b-cat) (AID 2282965); settings: HepG2 TCF/beta-catenin cis-reporter transcription, actives raise or lower the signal
Summary of the method: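 HepG2 cells transiently transfected with multiple cis-promoter-regulated reporter transcription units, so endogenous transcription factor activity is measured. Reporter mRNA read 24 hours after dosing by RT-PCR, fluorescent labelling and capillary electrophoresis; bidirectional fitting against DMSO.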

[14] = ATG_TAL_CIS: Attagene CIS-FACTORIAL HepG2 Assay for human TAL Basal Promoter (AID 2282966); settings: HepG2 Attagene cis-factorial TAL promoter reporter; actives raise or lower the signal;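 further: background control endpoint measuring basal TAL promoter reporter mRNA not a specific factor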
Summary of the method: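 Readout: reporter mRNA, fluorescence by CE. System: HepG2, transient multi-reporter transfection, endogenous TF activity. Exposure: 24 h. Analysis: bidirectional, DMSO-normalized; background control.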

[15] = ATG_TGFb_CIS: Attagene CIS-FACTORIAL HepG2 Assay for human Transforming Growth Factor (TGF) (AID 2282967); settings: HepG2 Attagene CIS TGFb reporter, mRNA transcription; actives raise or lower the signal
Summary of the method: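 Multiplexed cis-reporter HepG2 system, 24 h treatment; mRNA induction read by fluorescence after RT-PCR and CE; DMSO negative control, bidirectional curve fitting.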

[16] = biological target: Hypoxia-inducible factor 1-alpha (Homo sapiens) (UniProt Q16665); test: ATG_HIF1a_CIS: Attagene CIS-FACTORIAL HepG2 Assay for human Hypoxia Inducible Factor 1 (HIF1A) (AID 2282951); settings: HepG2 Attagene cis-factorial HIF1a reporter transcription; actives raise or lower the signal
Chain of Hypoxia-inducible factor 1-alpha (Homo sapiens) (Q16665 whole entry, looked up): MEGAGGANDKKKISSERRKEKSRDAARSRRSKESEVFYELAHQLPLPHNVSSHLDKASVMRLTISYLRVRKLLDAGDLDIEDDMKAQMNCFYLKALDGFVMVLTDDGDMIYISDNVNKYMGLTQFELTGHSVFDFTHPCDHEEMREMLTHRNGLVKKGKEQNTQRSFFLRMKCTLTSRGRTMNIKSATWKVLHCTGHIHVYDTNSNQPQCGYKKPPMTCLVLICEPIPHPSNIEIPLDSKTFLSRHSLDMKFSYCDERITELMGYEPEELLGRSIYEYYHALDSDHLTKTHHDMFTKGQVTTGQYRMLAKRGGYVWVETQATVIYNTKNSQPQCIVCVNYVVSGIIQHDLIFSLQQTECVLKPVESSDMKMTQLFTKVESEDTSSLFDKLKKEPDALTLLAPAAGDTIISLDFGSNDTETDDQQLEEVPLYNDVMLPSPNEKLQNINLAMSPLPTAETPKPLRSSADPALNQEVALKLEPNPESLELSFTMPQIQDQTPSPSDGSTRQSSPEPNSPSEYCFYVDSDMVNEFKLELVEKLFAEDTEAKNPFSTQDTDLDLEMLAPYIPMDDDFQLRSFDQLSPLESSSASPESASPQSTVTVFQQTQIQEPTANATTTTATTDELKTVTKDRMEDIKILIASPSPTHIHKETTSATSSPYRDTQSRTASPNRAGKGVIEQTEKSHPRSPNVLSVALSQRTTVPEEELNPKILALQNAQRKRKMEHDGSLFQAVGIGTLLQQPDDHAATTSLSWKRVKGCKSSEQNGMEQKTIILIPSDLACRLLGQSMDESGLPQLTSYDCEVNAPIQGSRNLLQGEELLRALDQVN
Summary of the method: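 HepG2 cells transiently transfected with multiple cis-regulated reporter transcription units measure endogenous transcription factor activity. After 24 h exposure, reporter mRNA is quantified by RT-PCR with 6-FAM labelling, HpaI digestion and capillary electrophoresis. Bidirectional fitting against DMSO.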

[17] = biological target: Signal transducer and activator of transcription 3 (Homo sapiens) (UniProt P40763); test: ATG_STAT3_CIS: Attagene CIS-FACTORIAL HepG2 Assay for human Signal Transducer and Activator of Transcription 3 (STAT3) (AID 2282963); settings: HepG2, Attagene cis-factorial STAT3 reporter transcription; actives raise or lower the signal
Chain of Signal transducer and activator of transcription 3 (Homo sapiens) (P40763 whole entry, looked up): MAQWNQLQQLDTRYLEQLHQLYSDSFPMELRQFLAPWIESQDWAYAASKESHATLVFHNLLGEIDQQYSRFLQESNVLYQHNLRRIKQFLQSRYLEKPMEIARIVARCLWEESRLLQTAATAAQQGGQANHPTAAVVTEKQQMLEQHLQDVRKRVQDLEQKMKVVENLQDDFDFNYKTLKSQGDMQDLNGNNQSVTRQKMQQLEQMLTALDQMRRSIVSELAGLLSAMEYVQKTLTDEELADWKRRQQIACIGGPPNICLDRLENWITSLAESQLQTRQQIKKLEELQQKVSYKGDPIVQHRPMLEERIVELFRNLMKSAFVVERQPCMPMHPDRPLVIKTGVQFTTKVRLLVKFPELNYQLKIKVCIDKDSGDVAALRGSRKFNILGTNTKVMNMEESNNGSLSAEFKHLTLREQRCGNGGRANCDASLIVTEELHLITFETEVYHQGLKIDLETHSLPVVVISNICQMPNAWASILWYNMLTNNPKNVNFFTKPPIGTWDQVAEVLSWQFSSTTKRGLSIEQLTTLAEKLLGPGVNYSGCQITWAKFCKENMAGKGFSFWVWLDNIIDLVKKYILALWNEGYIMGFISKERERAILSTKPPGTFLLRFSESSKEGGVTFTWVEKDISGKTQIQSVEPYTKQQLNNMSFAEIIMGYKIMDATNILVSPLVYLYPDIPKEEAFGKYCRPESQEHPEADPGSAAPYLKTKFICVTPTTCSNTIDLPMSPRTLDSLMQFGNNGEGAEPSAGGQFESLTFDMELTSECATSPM
Summary of the method: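 HepG2 cells transiently transfected with cis-element-driven multiple reporter transcription units; after 24 h chemical exposure, reporter mRNA measured by RT-PCR, 6-FAM primer-extension labelling, HpaI digestion and capillary electrophoresis. Bidirectional fitting versus DMSO baseline.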

[18] = biological target: Estrogen receptor (Homo sapiens) (UniProt P03372); test: ATG_ERa_TRANS: Attagene TRANS-FACTORIAL HepG2 Assay for human Estrogen Receptor alpha (ERa) (AID 2282970; active means hit-call score of the fitted dose curve at least 0.9, where 1 is the maximum); settings: HepG2 Attagene TRANS ERa GAL4 reporter, mRNA
Chain of Estrogen receptor (Homo sapiens) (P03372 whole entry, looked up, the tested form may be a part): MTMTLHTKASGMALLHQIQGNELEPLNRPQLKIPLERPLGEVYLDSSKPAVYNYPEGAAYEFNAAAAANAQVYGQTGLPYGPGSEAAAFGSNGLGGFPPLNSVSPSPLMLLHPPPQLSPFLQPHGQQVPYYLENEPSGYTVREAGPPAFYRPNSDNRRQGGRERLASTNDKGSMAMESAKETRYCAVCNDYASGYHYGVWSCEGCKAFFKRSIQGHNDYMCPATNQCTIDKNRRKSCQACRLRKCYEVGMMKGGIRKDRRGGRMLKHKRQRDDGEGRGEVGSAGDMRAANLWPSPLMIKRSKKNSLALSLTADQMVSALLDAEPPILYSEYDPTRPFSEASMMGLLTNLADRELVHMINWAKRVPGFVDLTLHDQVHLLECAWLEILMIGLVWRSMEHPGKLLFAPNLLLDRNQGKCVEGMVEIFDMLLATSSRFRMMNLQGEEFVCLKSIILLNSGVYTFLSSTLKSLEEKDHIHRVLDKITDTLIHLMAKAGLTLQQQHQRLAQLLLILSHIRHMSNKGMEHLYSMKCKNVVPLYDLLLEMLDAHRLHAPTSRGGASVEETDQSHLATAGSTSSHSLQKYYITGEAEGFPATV
Summary of the method: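 Transactivation via ERa-Gal4 chimera in HepG2; 24 hour incubation; reporter mRNA detected by fluorescence RT-PCR and capillary electrophoresis.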

[19] = ATG_VDRE_CIS: Attagene CIS-FACTORIAL HepG2 Assay for human Vitamin D Receptor Element (VDRE) (AID 2282968); settings: HepG2 VDRE cis-reporter transcription, actives raise or lower the signal
Summary of the method: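 HepG2 cells transiently transfected with cis-element reporter units, dosed 24 h; reporter mRNA measured by RT-PCR, 6-FAM labeling, HpaI digestion and capillary electrophoresis. Activity fitted bidirectionally against DMSO baseline.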

[20] = biological target: Nuclear receptor subfamily 1 group I member 3 (Homo sapiens) (UniProt Q14994); test: ATG_CAR_TRANS: Attagene TRANS-FACTORIAL HepG2 Assay for human Constitutive Androstane Receptor (CAR) (AID 2282969; active means hit-call score of the fitted dose curve at least 0.9, where 1 is the maximum;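 further: activators raise reporter mRNA above DMSO so AC50 marks induction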); settings: HepG2 Attagene TRANS-FACTORIAL CAR reporter
Chain of Nuclear receptor subfamily 1 group I member 3 (Homo sapiens) (Q14994 whole entry, looked up, the tested form may be a part): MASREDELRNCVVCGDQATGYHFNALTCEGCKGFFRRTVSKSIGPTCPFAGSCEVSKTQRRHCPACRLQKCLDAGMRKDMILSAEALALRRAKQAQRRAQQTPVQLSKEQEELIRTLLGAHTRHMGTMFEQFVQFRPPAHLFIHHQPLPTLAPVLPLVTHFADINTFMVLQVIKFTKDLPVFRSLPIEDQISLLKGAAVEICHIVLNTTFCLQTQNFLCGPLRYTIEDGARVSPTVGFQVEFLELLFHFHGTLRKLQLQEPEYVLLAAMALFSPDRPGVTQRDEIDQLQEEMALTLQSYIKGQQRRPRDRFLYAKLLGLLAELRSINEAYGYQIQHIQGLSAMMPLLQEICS
Summary of the method: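 HepG2 cells transiently transfected with multiplexed GAL4-UAS reporter units expressing chimeric NR-Gal4 proteins; compound exposure 24 h. Reporter mRNA measured by RT-PCR, 6-FAM labelling, HpaI digestion and capillary electrophoresis; gain-of-signal fitted against DMSO baseline.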

Measured: AC50

Cc1cc(Cl)ccc1N
inactive: [1] | [2] | [3] | [4] | [5] | [6] | [7] | [8] | [9] | [10] | [11] | [12] | [13] | [14] | [15]
active: [6] 32.8 µM

Cc1cccc(C)c1NC(=O)CN1CCCC1=O
inactive: [16] | [1] | [3] | [5] | [7] | [8] | [9] | [10] | [11] | [17] | [12] | [13] | [14] | [15]
active: [6] 100 µM

O=C(O)CC(O)(CC(=O)O)C(=O)O
inactive: [1] | [2] | [3] | [4] | [5] | [6] | [7] | [8] | [9] | [10] | [11] | [17] | [12] | [13] | [14] | [15]

O=[N+]([O-])c1ccccc1O
inactive: [1] | [2] | [3] | [4] | [5] | [6] | [8] | [9] | [10] | [11] | [17] | [12] | [13] | [14] | [15]
active: [6] 26.7 µM

O=[N+]([O-])c1cc([As](=O)(O)O)ccc1O
inactive: [16] | [1] | [2] | [5] | [6] | [7] | [8] | [9] | [10] | [11] | [12] | [13] | [14] | [15] | [18]

C=CCOC(N)=O
inactive: [16] | [1] | [2] | [4] | [6] | [7] | [8] | [9] | [10] | [11] | [17] | [12] | [13] | [14] | [15] | [19]

CCCCCCCCCCCCCCC(Br)C(=O)O (centres undefined)
active: [16] 150 µM | [1] 187 µM | [2] 154 µM | [4] 100 µM | [5] 142 µM | [7] 42.2 µM | [8] 111 µM | [12] 110 µM | [14] 129 µM | [15] 162 µM | [19] 162 µM
inactive: [6] | [9] | [10] | [11] | [13]

CCCCCCCCCCCCCl
inactive: [16] | [1] | [2] | [5] | [6] | [7] | [8] | [9] | [10] | [11] | [17] | [12] | [13] | [14] | [15] | [18]

Clc1cnc(Oc2ccc(Oc3ncc(Cl)cc3Cl)cc2)c(Cl)c1
inactive: [1] | [2] | [3] | [4] | [5] | [7] | [8] | [9] | [10] | [11] | [17] | [12] | [13] | [14] | [15] | [20]
active: [6] 9.96 µM | [19] 20 µM
